Screens: PubChem, National Center for Advancing Translational Sciences (NCATS)
UDG counterscr: Primary qHTS assay for inhibitors of Activation Induced Cytidine Deaminase (AID): UDG Counterscreen signal; Uracil-DNA glycosylase; FRET deamination/UDG coupled assay, UDG read, 4 h; Potency, µM (doses to about 115 µM), usual class: inhibitors; 0.14% of 91,000 active; further: nearly all actives have a fitted effect of over 65% in size
AID inhibitor: Primary qHTS assay for inhibitors of Activation Induced Cytidine Deaminase (AID): AID signal | AID deamination FRET fluorescence, UDG-coupled, 4 h | Potency, µM (highest dose often 115 µM), most hits filed as inhibitors | 0.32% of 91,000 active | AID 1347428, 2020; further: nearly all actives have a fitted effect of over 25% in size
Target sequence (Q9GZX7 whole entry, looked up): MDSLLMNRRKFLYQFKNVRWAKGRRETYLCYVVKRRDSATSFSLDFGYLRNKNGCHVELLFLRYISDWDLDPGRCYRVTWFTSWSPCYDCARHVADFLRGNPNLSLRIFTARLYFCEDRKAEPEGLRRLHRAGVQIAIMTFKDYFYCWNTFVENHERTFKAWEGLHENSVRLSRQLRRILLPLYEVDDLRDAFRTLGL
Each line names hits and unclear results; the compound was inactive in the other large screens; ! = not active in a repeat. Shown are actives, neighbours in structure and some others; about 0.4% of the full set was active somewhere. The call rests on the fitted dose curve; in most records, active means well fitted curve in the direction sought with a large enough effect; inconclusive means small, poorly fitted or top-dose-only effect, or another doubt; inactive means no such curve, though single readings can be large; an effect the other way counts as inactive or inconclusive.

O=S1(=O)c2ccccc2N(Cc2ccc(F)cc2)c2ccccc21	AID inhibitor inconclusive
Cc1cccc(NC(=O)NCC2CCN(CCc3ccc(F)cc3)CC2)c1C	none
Cc1ccc(-c2noc(CSc3nnc(C)n3-c3ccc(F)cc3)n2)cc1	UDG counterscr inconclusive
Cc1ccc(-c2noc(CSc3nnc(C)n3-c3ccc(C)cc3)n2)cc1	AID inhibitor inconclusive
NO	UDG counterscr 28µM, AID inhibitor 40µM
COc1ccc(-c2noc(CSc3nnc(-c4ccncc4)n3-c3ccc(OC)cc3)n2)cc1	UDG counterscr 79µM, AID inhibitor inconclusive
CCc1ccc(CSc2nc(-c3ccccc3F)nc3c2Cc2c(CO)cnc(C)c2O3)cc1	none
CCCCCOc1ccccc1CN1C(=O)C(=O)c2cc(C)ccc21	AID inhibitor 28µM
Cc1ccc(-c2csc(-c3nc(-c4cc(C)ccc4C)cs3)n2)cc1	none
Cc1ccc2cc(CCl)c(Cl)nc2c1C	none
CCC(C)c1ccc(NC(=S)Nc2ccc(N(CC)CC)cc2)cc1 (stereo not given)	none
CCC1CCc2nc(N)c(C#N)c(-c3ccccc3Cl)c2C1 (stereo not given)	none
O=C(NCc1ccc(C(=O)N2CCCCC2)cc1)c1cccc(C(F)(F)F)c1	none
Cc1ccccc1/C=C(/C#N)c1nc2ccccc2s1	none
O=C(O)c1ccc(Nc2nc(-c3ccc(Cl)cc3)cs2)cc1O	AID inhibitor 79µM
COc1ccc(-c2noc(CSc3nnc(C)n3-c3ccc(F)cc3)n2)cc1	UDG counterscr 79µM
CC(Oc1ccc(C(=O)c2ccccc2)cc1)C(=O)N1CCc2ccccc21 (stereo not given)	UDG counterscr 79µM
CCOC(=O)Nc1ccc2c(CN3CCC(C(N)=O)CC3)cc(=O)oc2c1	none
CCN(Cc1ccccc1)S(=O)(=O)c1ccc(S(N)(=O)=O)cc1	none
COc1ccc(CC(=O)Nc2ccc3nc(Nc4cccc(Cl)c4)cc(C)c3c2)cc1	none
CCCOC(=O)Nc1ccccc1N=C1CCC/C1=C/c1ccccc1	none
Brc1ccc(CNc2n[nH]c(-c3cccs3)n2)cc1	none
O=C(/C=C/c1ccc(O)cc1)c1ccsc1	none
C=C(Cl)COC(=O)c1ccc2c(c1)NC(=O)C(C)S2 (stereo not given)	none
COc1ccc(OC)c(NC(=O)NC(C)C(=O)N2CCc3ccccc32)c1 (stereo not given)	none
O=S1(=O)c2ccccc2N(Cc2ccc(Cl)cc2)c2ccccc21	AID inhibitor 79.4µM
COc1ccc(Nc2nc3ccccc3nc2NS(=O)(=O)c2ccc(Cl)cc2)cc1OC	AID inhibitor 79.4µM!
Cc1ccc(CNC(=O)c2sccc2C)cn1	none
N#CC1(C#N)CC2(O)NC(=O)C1(C#N)C(c1ccccc1)C2Br (stereo not given)	none
COc1ccc(C2CC(=O)Nc3nc(N)sc32)cc1OCc1ccccc1Cl (stereo not given)	AID inhibitor 39.8µM
Cc1ccc2nc(N3C(=O)C(O)=C(C(=O)c4ccco4)C3c3ccc(O)cc3)sc2c1 (stereo not given)	none
Cc1cccc(NC(=O)Cn2c(=O)oc3cc(S(=O)(=O)N4CCCCCC4)ccc32)c1	none
COCC(=O)n1nc(NCc2ccc(Cl)cc2Cl)nc1NCc1ccc(Cl)cc1Cl	none
CCn1cc(C(=O)N2CCN(c3cc(Cl)ccc3C)CC2)c2cc(OC)c(OC)cc2c1=O	none
Cn1c(=O)c2c(-c3ccc(Cl)cc3)n(CCc3ccccc3)cc2n(C)c1=O	AID inhibitor inconclusive
Cn1c(=O)c2c(-c3ccc(Br)cc3)n(CCc3ccccc3)cc2n(C)c1=O	AID inhibitor 39.8µM
Cn1c(CC(=O)Nc2ccccc2)nnc1SCC(=O)NC12CC3CC(CC(C3)C1)C2	none
COc1ccc(NC(=O)Nc2cn(CC(C)C)c(=O)c3ccccc23)c(OC)c1	none
Clc1cccc(CSc2cccc3cccnc23)c1	AID inhibitor 25.1µM
NCC(O)c1ccc(O)c(O)c1 (stereo not given)	none
Cc1nc2nc(N)nn2c(C)c1CCC(=O)NCCC(C)C	none
COC(=O)C1CCN(S(=O)(=O)c2cc3c4c(c2)CC(=O)N4CCC3)CC1	none
CCCCOc1ccc(CN2C(=O)C(=O)c3cc(C)ccc32)cc1OC	AID inhibitor inconclusive
NNc1ccc(S(=O)(=O)c2ccc(NN)cc2)cc1	none
COc1ccc(OC)c(NC(=O)N2CC3CCCN3c3ccccc32)c1 (stereo not given)	UDG counterscr inconclusive, AID inhibitor 20µM
Cc1ccc(/C=N/c2sc(C)c(C)c2C#N)cc1	none
Cc1ccc(-c2noc(CSc3nnc(C4CC4)n3-c3ccccc3)n2)cc1	UDG counterscr 89.1µM
COc1ccc(S(=O)(=O)N(CC(=O)Nc2cccc(C(F)(F)F)c2)c2ccc(C)cc2)cc1	AID inhibitor 25.1µM
C/C(=N\NC(N)=S)c1ccc2c3c(cccc13)CC2	none
CC1CCN(CCCNCc2cccnc2)CC1	none
CCN(CC)C(=O)CSc1nc(-c2ccccc2F)nc2c1Cc1c(CO)cnc(C)c1O2	AID inhibitor 28.2µM
O=C(O)CCNS(=O)(=O)c1ccc(C(=O)/C=C/c2ccccc2Cl)cc1	none
Cc1ccc(S(=O)(=O)C(CNC(=O)COc2ccccc2)c2cccs2)cc1 (stereo not given)	AID inhibitor 45µM
CC(CNC(=O)c1sc2ncccc2c1-n1cccc1)c1ccccc1 (stereo not given)	AID inhibitor 79µM
CCc1ccc(NC(=O)CSc2nc(C)c(C(=O)Nc3ccc(Cl)cc3)c(-c3ccc(OC)cc3)c2C#N)cc1	UDG counterscr 89.1µM, AID inhibitor inconclusive
Cc1cc(S(=O)(=O)C(CNC(=O)COc2ccccc2)c2cccs2)ccc1F (stereo not given)	none
COc1ccccc1S(=O)(=O)Cc1ccc(C(=O)N2CCN(c3cc(Cl)ccc3C)CC2)o1	UDG counterscr 89.1µM, AID inhibitor inconclusive
Cc1oc(-c2ccccc2Cl)nc1CS(=O)(=O)CC(=O)NC(C)c1ccccc1 (stereo not given)	AID inhibitor inconclusive
O=C1CC(N2CCOCC2)C=C1Nc1ccccc1 (stereo not given)	none
COc1ccc(S(=O)(=O)N(CC(=O)NC(C)c2ccccc2)c2ccc(C)cc2)cc1OC (stereo not given)	UDG counterscr inconclusive, AID inhibitor 44.7µM
CC1(C)CCCC(C)(C#CCN2CCN(C(c3ccccc3)c3ccccc3)CC2)O1 (stereo not given)	none
COc1ccc(C(=O)N(Cc2ccco2)Cc2ccc(C)o2)cc1	none
COc1ccc(Nc2nc(NCCO)c3nccnc3n2)cc1	none
Cc1ccc(C)c(OCCn2c(C3CC(=O)N(Cc4ccc(F)cc4)C3)nc3ccccc32)c1 (stereo not given)	UDG counterscr 79.4µM, AID inhibitor 28.2µM
COc1ccc(NC(=O)CC2Nc3ccccc3NC2=O)cc1 (stereo not given)	none
CCOc1ccc(NC(=O)CC2Nc3cccc4cccc(c34)NC2=O)cc1 (stereo not given)	UDG counterscr inconclusive, AID inhibitor 50.1µM
CCOC(=O)c1ccc(OCc2ccccc2C#N)cc1	none
O=C1Cc2cc(S(=O)(=O)N3CCCCC3)cc3c2N1CCC3	UDG counterscr 89µM, AID inhibitor inconclusive
COc1ccc(CNC(=O)CCC(=O)N2CC3CCCN3c3ccccc32)c(OC)c1 (stereo not given)	none
